Test results taken from PubChem BioAssay (NCI).
Values joined by “and” are separate entries in the source; they are usually repeats but may differ in a detail not shown here. Identical values can stand only once. The panel holds about 83,000 compounds, 20% with a hit somewhere; the sample as a whole holds those more often.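 Assay: single dose, 48 h. Readout: percent growth (0 = no net growth; negative = cell death). Active: <10.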 Active and inactive are the calls of the source.

The compounds below were run on HL-60(TB) leukemia (assay: NCI-60 one-dose screen, 48 h (100 = growth as untreated, 0 = no growth, -100 = all killed)). Details: 10 µM unless noted.

Structure (SMILES) | growth
COc1ccc(-c2nnc(SCC(=O)Nc3ccc(C(=O)/C=C/c4ccccc4)cc3)o2)cc1OC | 90% (inactive)
O=C1/C(=C2/C=Nc3ccccc32)N(O)c2ccccc21 | 8.87% (active)
Nc1c(C(=O)Nc2ccccc2)sc2nc3c(cc12)CCCCC3 | 10.4% (inactive)
O=C(Cn1cc(CN2CCCCCC2)nn1)Nc1ccc2c(ccn2Cc2ccccc2)c1 | 92.2% (inactive)
Cc1cc(C(=O)c2ccc(Cl)cc2)ccc1O | 147% (inactive)
O=C1C2=C(CCN(Cc3ccccc3)C2)N2CCN=C2N1Cc1ccc(F)cc1F | 27.8% (inactive)
Cc1ccc(S(=O)(=O)N2C/C(=C\c3cc(F)cc(F)c3)C(=O)/C(=C/c3cc(F)cc(F)c3)C2)cc1 | 10.9% (inactive)
Cn1cnc([N+](=O)[O-])c1Sc1ncnc2nc[nH]c12 | 73.5% (inactive) and 91.7% (inactive)
CN(C)C(=S)Sc1ccc([N+](=O)[O-])cc1[N+](=O)[O-] | -5.16% (active)
COc1cc(/C=C2\Oc3cc(OCCCN4CCCC4)ccc3C2=O)cc(OC)c1 | 72.5% (inactive)
CCCCNC(=O)CC1=C(C)/C(=C/c2[nH]c(-c3ccc[nH]3)cc2OC)N=C1C | 12.9% (inactive)
O=C(Nc1ccc(-n2cc(-c3ccncc3)c(-c3ccc(O)c(Cl)c3)n2)cc1)Nc1ccc(Cl)c(C(F)(F)F)c1 | -4.77% (active)
COc1ccc2c(c1)NC1=C(C(=O)OC1)C2c1cc(OC)c2c(c1)OCO2 (centres undefined) | 0.722% (active)
Cc1c2c(cc3c1[nH]c1ccccc13)C=NCC2 | 93.3% (inactive)
CS(=O)(=O)Nc1cc(-c2ccc3ncnc(Nc4ccc5c(cnn5Cc5ccccn5)c4)c3c2)cnc1Cl | 56.5% (inactive)
COc1cc(-c2nc(-c3ccc(-c4nc5ccc(F)cc5[nH]4)cc3)no2)cc(OC)c1OC | 13.4% (inactive)
CCOC(C)(c1ccc(Cl)cc1)C1CCNCC1 (centres undefined) | 86.1% (inactive)
Nc1c(S(=O)(=O)O)cc(Br)c2c1C(=O)c1ccccc1C2=O | 103% (inactive) and 91% (inactive)
N#Cc1c(O)c2c(c(O)c1C#N)C(=O)c1ccccc1C2=O | -38.1% (active)
Clc1nc(Cl)c2ncn(C/C=C/Cn3cnc4c(Cl)nc(Cl)nc43)c2n1 | -2.68% (active)

Structure (SMILES) | growth
O=C(CCCn1c2c(sc3ccccc32)c(=O)n2nnc(-c3ccccc3)c12)NCCc1cnc[nH]1 | 82.4% (inactive)
COc1ccc(-c2nc3c(c(-c4ccccc4)nn3-c3ccccc3)c(-c3ccc(N4CCN(C)CC4)cc3)c2C#N)cc1 | 80.4% (inactive)
CCOC(=O)c1c2ncccc2n2c(=O)n(-c3ccccc3C)nnc12 | 56.9% (inactive)
C=C1CC[C@@H]2[C@](C)(COC(C)=O)[C@H](OC(C)=O)CC[C@@]2(C)[C@@H]1CC(Nc1ccc(S(=O)(=O)Nc2cc(C)on2)cc1)C1=CCOC1=O (some centres undefined) | -2.05% (active)
c1ccc(Cc2nn3cc(-c4ccccc4)nc3s2)cc1 | 68% (inactive)
COc1ccc2c(c1)C(=O)/C(=C/c1ccccn1)CC2 | 75.5% (inactive)
COC(=O)[C@H](Cc1ccccc1)NC(=O)[C@@H](OC)[C@@H]1Cc2cc3cc(OC4CC(OC5CC(O)C(O)C(C)O5)C(O)C(C)O4)c(C)c(O)c3c(O)c2C(=O)[C@H]1OC1CC(OC2CC(OC3CC(C)(O)C(O)C(C)O3)C(O)C(C)O2)C(O)C(C)O1 (some centres undefined) | -9.07% (active)
O=C1/C(=C/c2ccccc2Br)COc2ccc(O)c(O)c21 | -9.04% (active)
C=CCSc1n[nH]c(-c2cccs2)n1 | 111% (inactive)
Cc1ccc(N2CCN(C(=S)c3cccs3)CC2)cc1 | 93.3% (inactive)
CCCCCCCCCCCCCCCCCCOc1ccccc1CC(=O)NCC[N+]1(C)CCCC1 | 39.7% (inactive)
CS(=O)(=O)C1=CN(CCO)C(=O)N2CCCN=C12 | 109% (inactive)
CCCCNC(=O)Oc1ccc(/C(=C(\C)c2ccc(Cl)cc2)c2ccc(OCCN(CC)CC)cc2)cc1 | 69.8% (inactive)
O=C(/C=C/C=C/c1ccc2c(c1)OCO2)N/N=C\c1ccc(O)cc1O | -0.489% (active)
COc1ccc(NS(=O)(=O)N2CCCCC2)cc1 | 115% (inactive)
Cc1ccc(C2C3CC4CCCCC4N3[C@@]3(C(=O)Nc4cc(Cl)ccc43)C2C(=O)c2nc3ccccc3[nH]2)cc1 (some centres undefined) | 1.4% (active)
CN(C)C(=N)N=C(N)N | 98.3% (inactive) and 145% (inactive)
COC(=O)C(Sc1ccc(Cl)cc1)C1SC(=S)N(Cc2ccccc2)C1=O (centres undefined) | 76.1% (inactive)
CCc1[nH]nc(-c2ccc(OC)cc2)c1-c1ccccc1OCCN(CC)CC | 92.8% (inactive)
